Among the data in PubChem BioAssay (EPA / NIEHS) are outcome and AC50 values, retold here.

Read-out in assay [1]: Monokine induced gamma interferon (MIG), CXCL9 (gene 4283)
As to the kind of experiment: BSK_hDFCGF_MIG: BioMAP Diversity Plus: hDFCGF Assay for Monokine induced gamma interferon (MIG) Biomarker Activity (AID 2283063). The following applies: primary human foreskin fibroblasts; actives raise or lower the signal. The method in brief: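 Human primary foreskin fibroblasts in the hDFCGF system, exposed to test chemical for 24 h; MIG measured by ELISA. Bidirectional curve fitting against DMSO negative control as activity baseline.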

Read-out in assay [2]: Vascular cell adhesion molecule 1 (VCAM1), VCAM1 (gene 7412)
As to the kind of experiment: BSK_hDFCGF_VCAM1: BioMAP Diversity Plus: hDFCGF Assay for Vascular cell adhesion molecule 1 (VCAM1) Biomarker Activity (AID 2283065).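 As to AC50: VCAM-1 protein level quantified by ELISA after 24 h chemical exposure.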 The conditions noted are these: primary human foreskin fibroblasts; actives raise or lower the signal. The method in brief: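 ELISA readout of VCAM-1 on human dermal fibroblast primary cultures, 24 h after chemical exposure. Gain or loss of signal fitted in both directions against DMSO baseline.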

Read-out in assay [3]: Plasminogen activator inhibitor-1 (PAI1), SERPINE1 (gene 5054)
The assay is described as follows: BSK_hDFCGF_PAI1: BioMAP Diversity Plus: hDFCGF Assay for Plasminogen activator inhibitor-1 (PAI1) Biomarker Activity (AID 2283066). The following applies: primary human foreskin fibroblasts; actives raise or lower the signal. A digest of the protocol:
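Human skin fibroblast cultures receive chemical for 24 h before PAI-1 is measured by ELISA; signal changes are fitted bidirectionally against DMSO-treated wells.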

Read-out in assay [4]: Intercellular Adhesion Molecule 1 (ICAM1), ICAM1 (gene 3383)
The assay is described as follows: BSK_KF3CT_ICAM1: BioMAP Diversity Plus: KF3CT Assay for Intercellular Adhesion Molecule 1 (ICAM1) Biomarker Activity (AID 2283067). The conditions noted are these: primary human keratinocytes with fibroblasts; actives raise or lower the signal. The method in brief: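 Cell-surface ICAM-1 was measured by ELISA 24 h after dosing primary human skin keratinocytes co-cultured with fibroblasts. Parallel SRB staining tracked overt cytotoxicity. Gain or loss of signal was fitted relative to DMSO.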

Read-out in assay [5]: Interferon-gamma inducible Protein 10 (IP10), CXCL10 (gene 3627)
As to the kind of experiment: BSK_KF3CT_IP10: BioMAP Diversity Plus: KF3CT Assay for Interferon-gamma inducible Protein 10 (IP10) Biomarker Activity (AID 2283068). The conditions noted are these: primary human keratinocytes with fibroblasts; actives raise or lower the signal. A digest of the protocol:
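Signal is secreted/surface IP-10 by ELISA in a human primary skin co-culture of keratinocytes and foreskin fibroblasts, taken 24 h post-dosing; DMSO served as negative control.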

Assay [6] in a line: BSK_KF3CT_SRB: Viability Assessment in the BioMAP Diversity Plus: KF3CT Assay (AID 2283069).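 Also: read 24 h after compound addition.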 The following applies: primary human keratinocytes with fibroblasts. The method in brief:
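Overt cytotoxicity is assessed as total protein by sulforhodamine B staining in parallel human skin co-cultures at 24 h after dosing. DMSO serves as negative control and baseline.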

Read-out in assay [7]: Interleukin-1 alpha (IL1a), IL1A (gene 3552)
The assay is described as follows: BSK_KF3CT_IL1a: BioMAP Diversity Plus: KF3CT Assay for Interleukin-1 alpha (IL1a) Biomarker Activity (AID 2283070). The following applies: primary human keratinocytes with fibroblasts; actives raise or lower the signal. A digest of the protocol:
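Readout is IL-1a level by ELISA, compared bidirectionally with DMSO as baseline. Cells: human keratinocytes co-cultured with foreskin fibroblasts, harvested 24 h post-dose.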

Read-out in assay [8]: TIMP metallopeptidase inhibitor 2 (TIMP2), TIMP2 (gene 7077)
As to the kind of experiment: BSK_KF3CT_TIMP2: BioMAP Diversity Plus: KF3CT Assay for TIMP metallopeptidase inhibitor 2 (TIMP2) Biomarker Activity (AID 2283071). The conditions noted are these: primary human keratinocytes with fibroblasts; actives raise or lower the signal. The method in brief: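 Measurements come from ELISA detection of TIMP-2 at 24 hours in a dosed human keratinocyte and foreskin fibroblast co-culture. DMSO serves as negative control and baseline.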

Read-out in assay [9]: Transforming growth factor beta 1 (TGFb1), TGFB1 (gene 7040)
The assay is described as follows: BSK_KF3CT_TGFb1: BioMAP Diversity Plus: KF3CT Assay for Transforming growth factor beta 1 (TGFb1) Biomarker Activity (AID 2283072). The conditions noted are these: primary human keratinocytes with fibroblasts; actives raise or lower the signal. A digest of the protocol: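 TGF-b1 ELISA on a 24 h dosed co-culture of human keratinocytes and foreskin fibroblasts; cytotoxicity tracked in parallel cultures by SRB staining.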

Read-out in assay [10]: C-C motif chemokine 2 (Homo sapiens) (UniProt P13500)
As to the kind of experiment: BSK_KF3CT_MCP1: BioMAP Diversity Plus: KF3CT Assay for Monocyte Chemoattractant Protein 1 (MCP1/CCL2) Biomarker Activity (AID 2283073). The conditions noted are these: primary human keratinocytes with fibroblasts; actives raise or lower the signal. A digest of the protocol:
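ELISA read-out of MCP-1, 24 h post-dose, in primary human skin keratinocytes co-cultured with fibroblasts. Parallel SRB staining monitors cytotoxicity; changes fitted both directions relative to DMSO.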

Read-out in assay [11]: Matrix Metallopeptidase 9 (MMP9), MMP9 (gene 4318)
As to the kind of experiment: BSK_KF3CT_MMP9: BioMAP Diversity Plus: KF3CT Assay for Matrix Metallopeptidase 9 (MMP9) Biomarker Activity (AID 2283074).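 As to AC50: MMP9 protein level quantified by ELISA in the co-culture.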 The following applies: primary human keratinocytes with fibroblasts; actives raise or lower the signal. The method in brief:
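Values come from bidirectional fitting relative to DMSO of MMP-9 levels, which were measured by ELISA. Measurements were taken 24 h after chemical dosing of a keratinocyte and foreskin fibroblast co-culture.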

Read-out in assay [12]: urokinase plasminogen activator (uPA), PLAU (gene 5328)
As to the kind of experiment: BSK_KF3CT_uPA: BioMAP Diversity Plus: KF3CT Assay for urokinase plasminogen activator (uPA) Biomarker Activity (AID 2283075). The conditions noted are these: primary human keratinocytes with fibroblasts; actives raise or lower the signal. A digest of the protocol:
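Values derive from bidirectional fitting against DMSO controls. Keratinocyte/foreskin fibroblast co-cultures received chemical; 24 h later uPA was detected by ELISA, with SRB total-protein staining in parallel wells for overt cytotoxicity.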

Read-out in assay [13]: CD40, CD40 (gene 958)
The assay is described as follows: BSK_LPS_CD40: BioMAP Diversity Plus: LPS Assay for CD40 Biomarker Activity (AID 2283076). The conditions noted are these: primary human HUVEC with PBMC; actives raise or lower the signal. A digest of the protocol:
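In the LPS system of human endothelial cells with peripheral blood mononuclear cells, CD40 levels were read by ELISA 24 h post-treatment. Signal changes in either direction were fitted against the DMSO baseline, with parallel SRB protein staining.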

Read-out in assay [14]: E-selectin (Homo sapiens) (UniProt P16581)
As to the kind of experiment: BSK_LPS_Eselectin: BioMAP Diversity Plus: LPS Assay for Eselectin Biomarker Activity (AID 2283077). The following applies: primary human HUVEC with PBMC; actives raise or lower the signal. The method in brief: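 E-selectin ELISA on LPS-stimulated endothelial cell/PBMC co-cultures, read 24 h post-treatment; gains and losses fitted against DMSO. Parallel SRB staining (0.1% SRB after 10% TCA fixation, 560 nm) flags overt cytotoxicity.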

Read-out in assay [15]: Interleukin-8 (IL8), CXCL8 (gene 3576)
The assay is described as follows: BSK_LPS_IL8: BioMAP Diversity Plus: LPS Assay for Interleukin-8 (IL8) Biomarker Activity (AID 2283078). The following applies: primary human HUVEC with PBMC; actives raise or lower the signal. A digest of the protocol: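 ELISA read-out of IL-8 after 24 h chemical treatment of LPS-activated endothelial/PBMC human primary co-cultures. Changes either up or down relative to DMSO; overt cytotoxicity checked by sulforhodamine B staining in parallel wells.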

Assay [16] can be described thus: BSK_LPS_SRB: Viability Assessment in the BioMAP Diversity Plus: LPS Assay (AID 2283079).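 Also: total protein by sulforhodamine B absorbance as a cytotoxicity measure; measured one day after compound addition.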 The following applies: primary human HUVEC with PBMC. A digest of the protocol:
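SRB viability endpoint: cells fixed with 10% TCA, stained with 0.1% SRB, read at 560 nm, 24 h post-dose. HUVEC/PBMC co-culture; signal change in either direction scored relative to DMSO.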

Read-out in assay [17]: Interleukin-1 alpha (IL1a), IL1A (gene 3552)
As to the kind of experiment: BSK_LPS_IL1a: BioMAP Diversity Plus: LPS Assay for Interleukin-1 alpha (IL1a) Biomarker Activity (AID 2283080). The conditions noted are these: primary human HUVEC with PBMC; actives raise or lower the signal. The method in brief:
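Readout is IL-1a level by ELISA, 24 h post-dose, fitted as gain or loss relative to DMSO. System: LPS-activated human primary co-culture of vascular endothelium and peripheral blood mononuclear cells, with parallel SRB total-protein cytotoxicity.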

Read-out in assay [18]: Monocyte Chemoattractant Protein-1 (MCP1), CCL2 (gene 6347)
The assay is described as follows: BSK_LPS_MCP1: BioMAP Diversity Plus: LPS Assay for Monocyte Chemoattractant Protein-1 (MCP1) Biomarker Activity (AID 2283081). The following applies: primary human HUVEC with PBMC; actives raise or lower the signal. A digest of the protocol: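 Secreted MCP-1 read by ELISA at 24 h post-dosing in an LPS-activated co-culture of endothelial cells with peripheral blood mononuclear cells. Fits run in both directions, DMSO as baseline; parallel SRB staining tracks overt cytotoxicity.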

Assay [19] is described as follows: BSK_LPS_PGE2: BioMAP Diversity Plus: LPS Assay for Prostaglandin E2 (PGE2) Biomarker Activity (AID 2283082). The following applies: primary human HUVEC with PBMC; actives raise or lower the signal. The method in brief:
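Primary human endothelial cells and blood mononuclear cells, co-cultured with LPS, receive test chemical; PGE2 ELISA follows at 24 h, with SRB-stained parallel cultures flagging cytotoxicity.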

“And” between values parts separate entries of the source, which are not always exact repeats. Identical values can stand only once. The source made the active and inactive calls. The calls were made as follows: active = hit-call score of the fitted dose curve at least 0.9, where 1 is the maximum; inactive = score below 0.9.

Sequence of E-selectin (Homo sapiens) (P16581 whole entry, looked up): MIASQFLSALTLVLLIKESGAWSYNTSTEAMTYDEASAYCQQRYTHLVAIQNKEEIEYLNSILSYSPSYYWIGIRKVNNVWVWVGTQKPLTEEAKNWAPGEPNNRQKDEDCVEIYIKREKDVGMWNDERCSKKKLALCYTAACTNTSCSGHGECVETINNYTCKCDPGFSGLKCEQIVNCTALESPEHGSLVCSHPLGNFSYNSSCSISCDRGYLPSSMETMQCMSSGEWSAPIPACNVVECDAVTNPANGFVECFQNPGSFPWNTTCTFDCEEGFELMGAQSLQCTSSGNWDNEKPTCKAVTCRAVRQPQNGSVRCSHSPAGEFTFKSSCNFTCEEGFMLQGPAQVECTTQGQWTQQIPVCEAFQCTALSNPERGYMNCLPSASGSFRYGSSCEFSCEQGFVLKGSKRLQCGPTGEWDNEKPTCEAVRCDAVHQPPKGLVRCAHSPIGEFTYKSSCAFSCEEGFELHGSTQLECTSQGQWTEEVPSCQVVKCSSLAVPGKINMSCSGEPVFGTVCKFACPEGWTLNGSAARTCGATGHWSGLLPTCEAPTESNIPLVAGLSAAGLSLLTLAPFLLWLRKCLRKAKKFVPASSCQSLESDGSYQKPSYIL

Regarding `Cc1cc(CCC(=O)OCCOCCOCCOC(=O)CCc2cc(C)c(O)c(C(C)(C)C)c2)cc(C(C)(C)C)c1O`, the outcome in assay [1], in assay [2], in [3], in assay [4], in assay [5] and in assay [6] was inactive. Besides, the outcome in [7], in assay [8], in assay [9], in assay [10], in [11] and in assay [12] was inactive. The result in [13], in assay [14], in assay [15], in assay [16], in assay [17] and in [18] was inactive.
`CSCCC=O`: the outcome in [1], in assay [2], in [3], in assay [4], in assay [5] and in assay [6] was inactive. The result in [7], in [8], in assay [9], in [10], in assay [11] and in [12] was inactive. The outcome in [13], in assay [14], in assay [15], in [16] and in assay [18] was inactive.
For the compound `C=CC(C)(O)CCC=C(C)C` (stereo unspecified), the outcome in assay [1], in assay [2], in assay [3], in assay [4], in [5] and in assay [6] was inactive. In addition, the outcome in assay [7], in assay [8], in [10], in [11], in assay [12] and in assay [13] was inactive. The outcome in [14], in assay [15], in [16], in assay [17], in assay [18] and in assay [19] was inactive.
Regarding `CN(C)C(=O)Nc1ccc(Oc2ccc(Cl)cc2)cc1`, the result in assay [1], in assay [2], in assay [4], in assay [5], in assay [6] and in assay [7] was inactive. Besides, the outcome in [8], in [9], in [10], in assay [11], in [12] and in assay [13] was inactive. The outcome in assay [14], in [15], in assay [16], in [17] and in assay [18] was inactive. In addition, the AC50 in assay [3] is 16 nM (active).
Regarding `COc1cc(Cl)c(OC)cc1N`, the result in [1], in assay [2], in [3], in [4], in [5] and in assay [6] was inactive. Further, the outcome in assay [7], in assay [8], in [9], in assay [10], in [11] and in [12] was inactive. Besides, the outcome in [13], in assay [14], in assay [15], in [16], in assay [17] and in assay [18] was inactive.
For `CC1(C)CCC[C@]2(C)[C@H]3CCO[C@]3(C)CC[C@@H]12`, the AC50 was 34.5 µM (active) and 36.6 µM (active) in [1]; 38.1 µM (active) and 33.9 µM (active) in assay [2]; 37.2 µM (active) and 31.1 µM (active) in [3]; 37.1 µM (active) and 38.1 µM (active) in [4]; 37.5 µM (active) and 33.9 µM (active) in assay [5]; 33.4 µM (active) and 36.8 µM (active) in assay [6]. Also, the concentration at half-maximal activity (AC50) in [7] is 34.4 µM (active) and 38.9 µM (active); in assay [8] it was 33.1 µM (active) and 33.9 µM (active); in assay [10], 33.9 µM (active) and 30.7 µM (active); in assay [11], 36.7 µM (active) and 35.6 µM (active); in assay [12], 36.6 µM (active) and 37.8 µM (active). For the same compound, the result in assay [13], in [14], in assay [15], in assay [16], in assay [17] and in assay [18] was inactive.

The term AC50 denotes the midpoint of the concentration-response curve, whichever way the signal moves.
